Screens deposited in PubChem by Broad Institute.
The full list was thinned out, with hits kept by preference.
miR122 inh – activators of miR-122 sensor in Huh7 cells; Huh7 psiCHECK-miR122 Renilla luciferase sensor, 48 h; activation, % at 12.5 µM; 340,000 tested, 0.14% active;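 active means mean activation of 30% or more, with every replicate also reaching 30%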;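 further: 0% = median of neutral control wells and 100% = median of positive control wells; higher luciferase signal means stronger suppression of miR-122 activity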
* = called active by the depositor.

SMILES	miR122 inh
Cc1noc(C)c1NC(=O)N(C)C[C@@H]1Oc2ncc(C#CCC(C)C)cc2C(=O)N([C@H](C)CO)C[C@H]1C	8
Cc1ccccc1-c1cnc2c(c1)C(=O)N([C@H](C)CO)C[C@H](C)[C@H](CN(C)C(=O)c1ccccc1)O2	0
CCC(=O)N(C)C[C@H]1Oc2ncc(C#C[C@H](C)O)cc2C(=O)N([C@@H](C)CO)C[C@H]1C	1
CCCN(C)C[C@H]1Oc2cc(C#CCN(C)C)ccc2S(=O)(=O)N([C@H](C)CO)C[C@H]1C	-7
C[C@H]1CN([C@@H](C)CO)C(=O)c2cc(/C=C/c3ccccc3)cnc2O[C@H]1CN(C)C(=O)c1cccnc1	-22
CC(=O)N(C)C[C@H]1Oc2cc(C#C[C@H](C)O)ccc2S(=O)(=O)N([C@@H](C)CO)C[C@@H]1C	1
CN1c2ccc(-c3ccccc3F)cc2[C@H]2[C@H](CCN2S(=O)(=O)c2ccccc2F)[C@H]1CO	-100
C[C@H](CO)N1C[C@H](C)[C@H](CN(C)C(=O)CN2CCOCC2)Oc2cc(C#Cc3cccc(F)c3)ccc2S1(=O)=O	5
COCC#Cc1ccc2c(c1)O[C@H](CN(C)C(C)=O)[C@H](C)CN([C@@H](C)CO)S2(=O)=O	1
C[C@H]1CN([C@@H](C)CO)S(=O)(=O)c2ccc(-c3ccccc3)cc2O[C@@H]1CN(C)C(=O)CC1CC1	-33
COCC(=O)Nc1ccc2c(c1)C(=O)N(C)C[C@H](OC)[C@@H](C)CN(C(=O)COC)[C@@H](C)CO2	1
CCC(=O)N(C)C[C@@H]1Oc2cc(C#C[C@@H](C)O)ccc2S(=O)(=O)N([C@@H](C)CO)C[C@H]1C	4
CN1C(=O)c2cc(NC(=O)Cc3ccccc3)ccc2OC[C@@H]2O[C@@H](CC(=O)NCC3CC3)CC[C@@H]21	-183
C[C@@H]1CN([C@@H](C)CO)C(=O)c2cc(C#CC3CC3)cnc2O[C@H]1CN(C)Cc1ccncc1	-1
C[C@H](CO)N1C[C@H](C)[C@@H](CN(C)CC2CCCC2)Oc2ncc(C#Cc3cccc(F)c3)cc2C1=O	6
COc1cccc(NC(=O)N(C)C[C@@H]2Oc3ncc(C#Cc4cccnc4)cc3C(=O)N([C@H](C)CO)C[C@H]2C)c1	2
C[C@@H]1CN([C@@H](C)CO)C(=O)c2cc(C#Cc3ccc(F)cc3)cnc2O[C@H]1CN(C)CC1CCOCC1	6
CCN(CC)c1ccc(C(=C2C=CC(=[N+](CC)CC)C=C2)c2ccc(N(CC)CC)cc2)cc1	38*
C[C@H](CO)N1C[C@H](C)[C@@H](CN(C)Cc2cncnc2)Oc2cc(C#CC3CCCC3)ccc2S1(=O)=O	-95
C[C@H]1CN([C@@H](C)CO)C(=O)c2cc(-c3ccccc3)cnc2O[C@@H]1CN(C)C(=O)Nc1ccc2c(c1)OCO2	1
C[C@H]1CN([C@@H](C)CO)C(=O)c2cc(/C=C/c3ccccc3)cnc2O[C@H]1CN(C)S(=O)(=O)c1ccc(F)cc1	17
O=C(NC(Nc1ncc(S(=O)(=O)c2ccc([N+](=O)[O-])cc2)s1)(C(F)(F)F)C(F)(F)F)c1ccc(Cl)cc1	44*
C[C@@H]1CN([C@@H](C)CO)C(=O)c2cc(-c3cccc(F)c3)cnc2O[C@H]1CN(C)Cc1cncnc1	2
CC(=O)Nc1ccc(NS(=O)(=O)c2ccc3ccccc3c2)cc1	-105
Cc1cc(C(C)(C)C)cc(S(=O)(=O)NCCc2ccncc2)c1C	44*
SMILES	miR122 inh
CCC(=O)Nc1ccc2c(c1)OC[C@H](C)N(CCC(F)(F)F)C[C@@H](C)[C@H](OC)CN(C)C2=O	1
COc1ccc2[nH]c3c4c(ccc3c2c1)C(=O)C=CC4=O	42*
CN1C(=O)c2cc(NC(=O)Cc3ccccc3)ccc2OC[C@@H]2O[C@H](CC(=O)NC3CCC3)CC[C@@H]21	-125
C[C@@H]1CN([C@@H](C)CO)C(=O)c2cc(C#CC3CC3)cnc2O[C@H]1CN(C)C	3
CC(=O)Nc1ccc2c(c1)C(=O)N(C)[C@H]1CC[C@@H](CC(=O)NCc3ccc(Cl)cc3)O[C@H]1CO2	-130
O=C(Nc1ccccc1F)N1CCCCN2[C@@H](CO)[C@@H](c3ccc(C#Cc4ccccc4)cc3)[C@@H]2C1	37*
CC(=O)N(C)C[C@H]1Oc2cc(C#C[C@@H](C)O)ccc2S(=O)(=O)N([C@@H](C)CO)C[C@H]1C	1
COc1ccc(NS(=O)(=O)c2cc(NC(=O)c3ccc(Cl)cc3)ccc2N2CCOCC2)cc1	-102
COCC(=O)Nc1ccc2c(c1)C(=O)N(C)C[C@@H](OC)[C@@H](C)CN(C(=O)COC)[C@H](C)CO2	-1
CN(C)c1ccc2c(c1)[C@@H]1C[C@@H](CC(=O)NCc3ccc(Oc4ccccc4)cc3)O[C@@H](CO)[C@@H]1O2	-96
O=C1NC(=O)/C(=C\c2ccccc2OCc2ccc([N+](=O)[O-])cc2)N1	37*
COc1ccccc1-c1ccc2c(c1)O[C@H](CN(C)S(=O)(=O)c1ccccc1)[C@H](C)CN([C@@H](C)CO)S2(=O)=O	-17
COc1ccc(NC(=O)N(C)C[C@@H]2Oc3ncc(-c4cc5ccccc5o4)cc3C(=O)N([C@H](C)CO)C[C@@H]2C)cc1	8
CC(C)C#Cc1cnc2c(c1)C(=O)N([C@H](C)CO)C[C@@H](C)[C@H](CN(C)C(=O)c1ccccc1)O2	1
CNC[C@@H]1Oc2cc(C#C[C@@H](C)O)ccc2S(=O)(=O)N([C@H](C)CO)C[C@H]1C	5
COc1ccc(NC(=O)N(C)C[C@@H]2Oc3ncc(Br)cc3C(=O)N([C@H](C)CO)C[C@@H]2C)cc1	-31
COc1cccc(-c2ccc3c(c2)O[C@@H](CN(C)C(C)=O)[C@@H](C)CN([C@H](C)CO)S3(=O)=O)c1	-3
CO[C@H]1CN(C)C(=O)c2cc(NC(=O)Cc3ccccc3)ccc2OC[C@H](C)N(C)C[C@H]1C	-3
C[C@@H]1CN([C@H](C)CO)C(=O)c2cc(C#C[C@@H](C)O)cnc2O[C@@H]1CN(C)C(=O)CN(C)C	0
C[C@H](O)C#Cc1ccc2c(c1)O[C@@H](CN(C)Cc1ccc(-c3ccccc3)cc1)[C@@H](C)CN([C@@H](C)CO)S2(=O)=O	38*
COCC#Cc1ccc2c(c1)O[C@H](CN(C)C(=O)C1CCCCC1)[C@@H](C)CN([C@@H](C)CO)S2(=O)=O	-19
C[C@H](CO)N1C[C@H](C)[C@H](CN(C)C(=O)c2ccccc2F)Oc2ncc(C#Cc3ccc(F)cc3)cc2C1=O	-6
C[C@@H]1CN([C@H](C)CO)S(=O)(=O)c2ccc(C#C[C@@H](C)O)cc2O[C@H]1CN(C)C	-6
COc1ccccc1-c1ccc2c(c1)O[C@H](CN(C)S(=O)(=O)c1ccccc1)[C@@H](C)CN([C@@H](C)CO)S2(=O)=O	-45
CCC(=O)N(C)C[C@H]1Oc2cc(C#C[C@H](C)O)ccc2S(=O)(=O)N([C@H](C)CO)C[C@@H]1C	1
C[C@H]1CN([C@@H](C)CO)C(=O)c2cc(C#Cc3cccc(F)c3)cnc2O[C@H]1CN(C)CC1CCOCC1	-2
CNC[C@@H]1Oc2cc(-c3cccc(F)c3)ccc2S(=O)(=O)N([C@@H](C)CO)C[C@H]1C	3
C[C@@H]1CN([C@@H](C)CO)C(=O)c2cc(-c3cccc(C(=O)N(C)C)c3)cnc2O[C@@H]1CN(C)S(=O)(=O)c1ccc(F)cc1	2
C[C@H](CO)N1C[C@H](C)[C@@H](CN(C)Cc2ccc(C(=O)O)cc2)Oc2ncc(-c3ccc(F)cc3)cc2C1=O	4
O=[N+]([O-])c1ccc(N/N=C/c2ccc[nH]2)cc1	45*
